Among all 420,000 compounds or so, about 50,000 (12%) were called active. A call without a number means that no potency is given here. About 26% were inconclusive and are not listed. Calls follow the shape of the dose curve; as a rule, active = well fitted inhibition curve with a large enough effect; inconclusive = small, poorly fitted or top-dose-only effect; inactive = flat fitted curve, though single readings scatter. The sample as a whole holds a higher share of actives than the screen did.
Potency is read from the fitted curve at half-maximal effect.

A short description of this test: qHTS for Inhibitors of human tyrosyl-DNA phosphodiesterase 1 (TDP1): qHTS in cells in presence of CPT. Also: nearly all actives have a fitted effect of over 55% in size. The settings on record: chicken DT40 Tdp1-/-;hTDP1 cells + 20 nM CPT, ATP luminescence, 48 h; series mostly up to 46.2 µM. An outline of the steps:
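Chicken DT40 Tdp1-/- cells stably complemented with human TDP1 were seeded at 400 cells/well in medium containing 20 nM camptothecin, exposed to pin-transferred compounds, and grown at 37 °C for at least 48 hr. Viability was read as ATP luminescence.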
For orientation: qHTS replaces the single test concentration by a dilution series.
For the molecule `CCCCNC(=O)CCn1nc(-c2ccc(Cl)cc2)ccc1=O`, the Potency result was “inactive”.
Then `O=C(O)c1ccc(S(=O)(=O)c2ccccc2)s1`, with “inactive”.
Take `CCN(CC)S(=O)(=O)c1ccc(N2CCOCC2)c(NC(=O)C2COc3ccccc3O2)c1` (configuration not stated): the Potency was 18.4 µM (active).
Then `CCN1CCN(CC(=O)Nc2sc3c(c2C#N)CCC3)CC1`, with “inactive”; and `Cc1cc(C)cc(NC(=O)CSc2nc(=O)n(CCN3CCOCC3)c3c2CCC3)c1`, with “inactive”; and `Cc1ccc(OCC(=O)Nc2ccc(S(=O)(=O)Nc3ccccn3)cc2)cc1`, with “inactive”.
As for `O=[N+]([O-])c1ccc(N2CCN(c3ccc(O)cc3)CC2)c(Cl)c1`, the entry is “inactive”; as for `CC(C)CC(CCc1ccccc1)OS(N)(=O)=O` (configuration not stated), “inactive”.
Then `CN1CCN(CCC(=O)N/N=C/C=C2\N(C)c3ccccc3C2(C)C)CC1`, with “inactive”; and `COc1cccc(/C=C2\SC(=S)N(CCCC(=O)N3CCOCC3)C2=O)c1`, with 18.4 µM (active); and `COCCn1c(N)c(NCc2ccccc2)c(=O)[nH]c1=O`, with “inactive”.
Take `Cc1nnc(NC(=O)/C=C/c2ccco2)s1`: the Potency entry was “inactive”.
Then `COc1cc([N+](=O)[O-])cc([N+](=O)[O-])c1NC(=O)N1CCOCC1`, with “inactive”.
As for `CC(C)C(c1nnnn1C1CCCCC1)N1CCN(C(=O)c2ccco2)CC1` (configuration not stated), the entry is “inactive”.
As for `NC(=O)C1CCN(C(=O)COc2ccc3c4c(c(=O)oc3c2)CCC4)CC1`, the entry is “inactive”; as for `COc1ccc(NC(=O)NC(C)c2c(-n3cccc3)sc(C)c2C)cc1OC` (configuration not stated), 16.4 µM (active); as for `COc1cc2c(cc1OC)CN(C(C)C(=O)Nc1cccc(S(=O)(=O)N3CCOCC3)c1)CC2` (configuration not stated), “inactive”.
Regarding `COc1ccc(NS(=O)(=O)c2cc(NC(=O)c3ccc(S(=O)(=O)N(C)C)cc3)ccc2N2CCOCC2)cc1`, the Potency entry was “inactive”.
Then `COc1ccc(NC(=O)COC(=O)C2COc3ccccc3O2)cc1` (configuration not stated), with “inactive”; and `O=C(COC(=O)c1ccc(O)cc1O)NNC(=O)c1cccs1`, with “inactive”; and `Cn1c(CCc2ccccc2)nnc1SCC(N)=O`, with “inactive”.
As for `CC(C)(C)OC(=O)NC(Cc1ccccc1)C(=O)NC(CSC1CCCCO1)C(=O)NN` (configuration not stated), the entry is “inactive”.
For `Cc1ccc(CNC(=O)C2(C(F)(F)F)C/C(=C\Cc3ccccc3)CCCO2)o1` (configuration not stated), the Potency is 16.4 µM (active).
In the case of `Cc1ccc(CCN2CC(C(=O)NCCc3ccccc3)CC2=O)cc1` (configuration not stated), the Potency entry is “inactive”.
In the case of `CCOc1ccc(C(=O)Nc2ccncc2)cc1`, the Potency was 10.3 µM (active).
Turning to `CCOC(=O)c1cc(-c2nnc(-c3cc(OC)c(OC)c(OC)c3)o2)c(C)nc1C`, the Potency was 16.4 µM (active).
On to `CC(=O)Nc1ccc(NC(=O)CSc2nnnn2-c2ccccc2F)cc1`, for which the Potency entry is “inactive”.
As for `CCCCc1nc2c(=O)[nH]c3ccccc3c2o1`, the entry is “inactive”; as for `Nc1cc2c(cc1Br)-c1ccc(F)cc1C2=O`, “inactive”; as for `COc1ccc(N(CC(=O)Nc2cccc3ccccc23)S(C)(=O)=O)c(OC)c1`, “inactive”.
Then `CCn1c(SCC(=O)Nc2ccc3c(c2)OCCO3)nnc1C(C)C`, with “inactive”.
Then `Cc1ccccc1NC(=O)Cn1cc(C(=O)C2CC2)c2ccccc21`, with “inactive”.
With `O=C(C[C@H]1C[C@H](C(=O)N2CCOCC2)[C@@]2(CCC3CCCC3)c3[nH]c4ccc(Cl)cc4c3CCN2C1=O)NCc1ccco1`, the Potency is 20.6 µM (active).
Then `CCCCN1C(=S)NC[C@@H]1C(C)CC` (some centres not stated), with “inactive”.
Then `Cc1nc2ccccn2c(=O)c1NC(=O)c1ccc(Br)o1`, with “inactive”.
Then `Oc1ccc(Br)cc1C=Nc1ccc2[nH]ncc2c1`, with “inactive”; and `CCN(CC)c1ccc2c(Nc3ccccc3)c(C=O)c(=O)oc2c1`, with “inactive”.
As for `O=C(Nc1cccc2ccccc12)N1CCN(Cc2ccc3c(c2)OCO3)CC1`, the Potency result was “inactive”.
With `CC(=O)OCC(C)n1c(=O)c2ccccc2n1C(C)=O` (configuration not stated), the Potency entry is “inactive”.
On to `CN1C(=O)c2cccc3c(N)ccc(c23)C1=O`, for which the Potency result was “inactive”.
Then `Cc1ccc(CCC(=O)Nc2ncc(Cc3cc(Cl)ccc3Cl)s2)o1`, with 0.731 µM (active); and `COc1ccc(CNC(=O)c2nnn(CC(=O)Nc3cc(C)cc(C)c3)c2N)cc1`, with “inactive”.
`Cc1nn(CC#N)c(=O)n1N(C)c1ncc(C(F)(F)F)cc1Cl`: the Potency entry was “inactive”.
On to `CN(C)c1nc(NN)nc(Nc2ccc(F)cc2)n1`, for which the Potency result was “inactive”.
Turning to `COc1ccc(C(=O)N/N=c2\oc3ccccc3cc2C(N)=O)cc1`, the Potency entry is “inactive”.
As for `C[C@H](NS(=O)(=O)c1ccc(Cl)cc1)C(=O)OCC(=O)N1CCOCC1`, the entry is “inactive”.
As to `O=C(O)C1=CCCN(CCON=C(c2ccccc2)c2ccccc2)C1`, the Potency entry is “inactive”.
For `Brc1c(CSc2nncc3ccccc23)nc2ccccn12`, the Potency entry was “inactive”.
Then `CCC1CCCCN1C(=S)NC(=O)c1ccco1` (configuration not stated), with “inactive”; and `O=C(Nc1cccc2cccnc12)c1ccc2sc([C@H]3C[C@H](O)[C@@H](CO)O3)nc2c1`, with 18.4 µM (active).
Then `COc1cccc(OC)c1C(=O)NC(=S)NCc1ccco1`, with “inactive”.
As for `CS(=O)(=O)c1ccc(C(=O)NNC(=O)c2cccs2)cc1`, the entry is “inactive”.
For the molecule `COc1ccc(CNc2nc3c(c(=O)[nH]c(=O)n3C)n2Cc2ccccc2)cc1`, the Potency entry is “inactive”.
Then `Cn1c(=O)c2c(ncn2CCc2ccccc2)n(C)c1=O`, with “inactive”; and `O=C(NNC(=O)c1cccc(S(=O)(=O)Nc2ccc(Cl)cc2)c1)c1ccc(=O)[nH]c1`, with “inactive”; and `CC1(C(=O)NCc2ccco2)Cc2c(-c3ccc4c(c3)OCO4)ccnc2O1` (configuration not stated), with 0.82 µM (active).
Then `CCOC(=O)c1ccc(NC(=S)Nc2cc(C)cc(C)n2)cc1`, with “inactive”; and `CCN(/N=C/c1ccccc1)c1cc(=O)n(C)c(=O)[nH]1`, with “inactive”.
As to `COc1ccccc1/C=C/C(=O)NC1CC2CCC1C2` (configuration not stated), the Potency result was “inactive”.
For the molecule `Cc1ccc(O)c(NC(=O)CCS(=O)(=O)c2nc(-c3ccc4c(c3)OCO4)cc(C(F)(F)F)n2)c1`, the Potency is 8.2 µM (active).
As for `CCCCN(C(=O)c1ccc(S(=O)(=O)N2CCOCC2)cc1)C1CCS(=O)(=O)C1` (configuration not stated), the entry is “inactive”; as for `CC(C)Cn1cnc2c1c(=O)n(CC(O)c1ccccc1)c(=O)n2CC(C)C` (configuration not stated), “inactive”.
Then `c1ccc2c(c1)C(=NC1CCCCC1)NC2=NC1CCCCC1`, with 18.4 µM (active); and `CCCCN(CC)CCCNC(=O)c1ccc(CSc2nc3ccncc3[nH]2)cc1`, with “inactive”; and `COc1ccccc1OCc1nc2ccccc2s1`, with “inactive”.
As for `NC(=O)C1(Nc2ccc(-c3ccccc3)cc2)CCCC1`, the entry is “inactive”; as for `CC(=O)N(O)CCCCCNC(=O)CCC(=O)N(O)CCCCCNC(=O)CCC(=O)N(O)CCCCCNC(=O)CCC(=O)O`, “inactive”; as for `Cc1ccc2[nH]c(C)c(CCNC(=O)NC3CCCCC3)c2c1`, “inactive”.
On to `COc1cccc(CNC(=O)C2CCC(CNS(=O)(=O)c3cccs3)CC2)c1` (configuration not stated), for which the Potency result was “inactive”.
Then `COC(C[C@@H]1O[C@@H]1C(=O)[C@@H](C)OCc1ccccc1)OC`, with “inactive”.
As for `Cn1c2c(c(=O)n(C)c1=O)C(c1cccc(F)c1)C(C#N)=C(N)O2` (configuration not stated), the entry is “inactive”.
Then `Cc1ccccc1NC(=O)c1nn(-c2ccc(F)c(F)c2)ccc1=O`, with “inactive”; and `O=C(Cn1c(=O)n(Cc2ccccc2)c(=O)c2sc3ccccc3c21)Nc1ccccc1F`, with “inactive”.
Turning to `COc1cc(Cl)c(C)cc1NC(=O)CN1CCCCCC1`, the Potency result is “inactive”.
As for `O=C(Cn1nc([N+](=O)[O-])nc1Br)NC1CCCCC1`, the entry is “inactive”; as for `COc1ccc(OC)c(NC(=O)c2cc(-c3cc(F)ccc3OCC3CCCO3)n[nH]2)c1` (configuration not stated), 8.2 µM (active); as for `CN1CCN(c2ccncc2S(=O)(=O)N2CCCC2)CC1`, “inactive”.
Turning to `Cc1ccc(-c2nc3ccccn3c2Nc2c(C)cccc2C)o1`, the Potency was 16.4 µM (active).
Then `COCCCNC(=S)N(CCN(C)C)Cc1cc2cc3c(cc2[nH]c1=O)OCCO3`, with “inactive”; and `C[C@H](NC(=O)c1nc[nH]c1C(=O)N[C@@H](C)C(=O)OC(C)(C)C)C(=O)OC(C)(C)C`, with “inactive”; and `CCOc1ccc(CNC(=O)Cn2cc3c(n2)-c2c(oc(C(=O)N4CCCC4)c2C)CC3)cc1`, with 29.1 µM (active).
Then `Cc1cc(NC(=O)CN2C(=O)NC(C)(CCc3ccccc3)C2=O)no1` (configuration not stated), with “inactive”; and `COCCNC(=O)c1snc2ccc(Cl)cc12`, with “inactive”; and `O=C(CNCc1ccc(Cl)cc1)Nc1cccc(C(=O)O)c1`, with “inactive”.
As for `CC1=C(C(=O)Nc2cccc(C(=O)NCC(C)c3ccccc3)c2)SCCO1` (configuration not stated), the figure is 16.4 µM (active).
Consider `CC(C)(C)NC(=O)COc1ccc(CNc2ccc3[nH]c(=O)[nH]c3c2)cc1`, for which the Potency entry was “inactive”.
As for `COc1cc(C2/C(=C(\O)c3ccc4c(c3)CC(C)O4)C(=O)C(=O)N2Cc2ccco2)ccc1O` (configuration not stated), the entry is “inactive”.
Turning to `Oc1cc(O)c2c(c1)OC(c1ccc(O)c(O)c1)C(O)C2` (configuration not stated), the Potency result is “inactive”.
With `O=S(=O)(Cc1cc(Sc2ccccc2)nc(-c2ccccc2)n1)c1ccccc1`, the Potency was 23.1 µM (active).
Then `O=C1CCC/C=C\C[C@@H](CC(=O)N(CCO)Cc2ccccc2)C(=O)NCCO1`, with “inactive”.
Then `COc1ccc(NC(=O)c2cnc(NS(=O)(=O)c3ccccc3)nc2)cc1`, with “inactive”.
Then `C/C(=N\NC(=S)NCc1ccccc1)C1CCCCC1`, with 6.51 µM (active); and `COc1ccc(NC(=O)CN2C(=O)CSC2=O)cc1`, with “inactive”; and `COc1cc(NC(=S)N2CCCC(C)C2)c(OC)cc1Cl` (configuration not stated), with “inactive”.
Regarding `CCn1c(C)nc2cc(C(=O)NNS(=O)(=O)c3ccc(C)cc3C)ccc21`, the Potency entry is “inactive”.
Then `CNC(=S)NNC(=O)c1oc2nc(-c3ccccc3)cc(-c3ccco3)c2c1N`, with “inactive”; and `COc1ccccc1C(=O)N(C1=NC(C)CS1)c1ccc(Cl)cc1` (configuration not stated), with “inactive”; and `Cc1cc(C)c2nc(-c3cccnc3)cc(C(=O)Nc3ccc(S(=O)(=O)Nc4onc(C)c4C)cc3)c2c1`, with “inactive”.
As for `COC(=O)N(NC(=O)C(O)(C(C)C)C(C)C)c1ccccc1`, the entry is “inactive”.
As for `CCC(=O)c1ccc(OCC(=O)Nc2ccc3nc(C)sc3c2)cc1`, the figure is 16.4 µM (active); as for `CCCNC(=O)c1cc(C2CCCN(C(=O)c3ccc4c(c3)CCO4)C2)on1` (configuration not stated), “inactive”.
Regarding `CCCC(C)C(=O)OCC(=O)Nc1c(Br)cc(C)cc1Br` (configuration not stated), the Potency result was “inactive”.

Values taken from PubChem BioAssay AID686979 (National Center for Advancing Translational Sciences (NCATS), 2013).
